Results filed as inconclusive are left out. Active and inactive are the calls of the source. The call rests on the fitted dose curve.
What follows are compounds tested against Thyrotropin receptor (Homo sapiens) (UniProt P16473) (assay: qHTS assay to identify small molecule agonists of the thyroid stimulating hormone receptor (TSHR) signaling pathway (AID 1224843; further: nearly all actives have a fitted effect of over 45% in size)). Conditions: TSHR-HEK293 cells, cAMP HTRF, agonist mode, 30 min; series mostly up to 92.4 µM.
Excerpt: National Center for Advancing Translational Sciences [NCATS]
NIH Chemical Genomics Center [NCGC]
U.S. Environmental Protection Agency [EPA]
National Institutes of Environmental Health Sciences [NIEHS]
National Toxicology Program [NTP]
U.S. Food and Drug Administration [FDA]
TSHR is the receptor for thyrotropin (thyroid stimulating hormone or TSH), a member of the glycoprotein hormone family. TSH is released by the anterior pituitary gland and is the main regulator of thyroid gland growth and development. Upon binding circulating thyrotropin, a G-protein signal cascade activates adenylyl cyclase and […] cAMP concentration is increased. cAMP is a key second messenger involved extensively in cellular signal transduction pathways associated with the majority of G-protein coupled receptors (GPCRs). The activation of these GPCRs by neurotransmitters, lipids, nucleotides, peptides and hormones results in the activation or the inhibition of plasma membrane-bound adenylate cyclase through heterotrimeric G-proteins. A cell-based TSHR assay was used to screen the Tox21 10K library for compounds that can modulate TSHR in agonist mode.
Tox21 Assay Protocol Summary:
TSHR-Hek293 cells were dispensed at 800 cells/4uL/well in 1536-well white plates using a Multidrop dispenser. […] The plates were incubated at room temperature for 30 min. 2.5 ul/well of cAMP-d2 and 2.5ul/well of anti-cAMP-cryptate was added respectively into the assay plates using a Flying Reagent Dispenser. After 1 hr incubation at room temperature, the fluorescence intensity in the plates was measured using an Envision plate reader. Each test compound was measured at 15 concentrations and in triplicates.
On the % scale 0 is the no-effect control and ±100 the full control effect.

Chain of Thyrotropin receptor (Homo sapiens) (P16473 whole entry, looked up): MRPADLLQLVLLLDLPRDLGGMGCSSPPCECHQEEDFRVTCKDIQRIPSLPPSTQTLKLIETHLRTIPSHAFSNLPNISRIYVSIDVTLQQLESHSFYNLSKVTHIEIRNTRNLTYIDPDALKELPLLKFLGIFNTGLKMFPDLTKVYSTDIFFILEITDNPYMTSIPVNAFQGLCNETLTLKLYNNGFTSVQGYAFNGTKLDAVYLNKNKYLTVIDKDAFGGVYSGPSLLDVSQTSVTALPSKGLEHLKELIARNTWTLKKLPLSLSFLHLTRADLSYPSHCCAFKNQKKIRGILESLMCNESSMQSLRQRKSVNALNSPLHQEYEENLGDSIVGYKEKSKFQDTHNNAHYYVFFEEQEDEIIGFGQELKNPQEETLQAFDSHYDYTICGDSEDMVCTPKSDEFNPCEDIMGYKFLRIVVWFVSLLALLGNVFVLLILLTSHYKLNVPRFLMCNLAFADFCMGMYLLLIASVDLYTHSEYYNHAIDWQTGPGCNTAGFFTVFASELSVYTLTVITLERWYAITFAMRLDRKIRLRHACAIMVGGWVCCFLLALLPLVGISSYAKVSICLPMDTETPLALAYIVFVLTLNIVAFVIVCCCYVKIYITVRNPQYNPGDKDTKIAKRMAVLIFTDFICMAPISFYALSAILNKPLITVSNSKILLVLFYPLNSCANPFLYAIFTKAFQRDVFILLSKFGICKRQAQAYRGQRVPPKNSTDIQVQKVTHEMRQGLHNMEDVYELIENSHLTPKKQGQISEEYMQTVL

Row | SMILES | outcome | activation
1 | CC12CCC(CC1=O)C2(C)C (stereo not given) | inactive | 
2 | CC1(C)OC(=O)Nc2ccc(Br)cc21 | inactive | 
3 | Nc1nc(F)nc2c1ncn2[C@@H]1O[C@H](CO)[C@@H](O)[C@@H]1O | inactive | 
4 | CC1=CC(=O)CCC1 | inactive | 
5 | C=CC(=O)OCCCCCC | inactive | 
6 | COC(=O)CCCCCCCCC(=O)OC | inactive | 
7 | CCC(=O)c1cccc(Cl)c1 | inactive | 
8 | Cn1ccc2cc3c(cc21)CCN3C(=O)Nc1cccnc1 |  | 14.6% [at 19 µM] (inactive)
9 | O=C1OC(=O)c2cc([N+](=O)[O-])ccc21 | inactive | 
10 | C#CC(O)C(CC)CCCC (stereo not given) | inactive | 
11 | CCCCCCCCN(C)CCCCCCCC | inactive | 
12 | COc1cc(CCC(C)=O)ccc1O | inactive | 
13 | Cc1nccn1CC1CCc2c(c3ccccc3n2C)C1=O (stereo not given) | inactive | 
14 | CCn1c(=O)c2c(nc(/C=C/c3ccc(OC)c(OC)c3)n2C)n(CC)c1=O | inactive | 
15 | C=CC(=O)N1CCOCC1 | inactive | 
16 | CN(C)CCn1nnnc1SCC1=C(C(=O)O)N2C(=O)[C@@H](NC(=O)Cc3csc(N)n3)[C@H]2SC1 | inactive | 
17 | NS(=O)(=O)c1cc(C2(O)NC(=O)c3ccccc32)ccc1Cl (stereo not given) | inactive | 
18 | CC1(C)SC(C)(C)SC(C)(C)S1 | inactive | 
19 | CCN1CCN(c2cc3c(cc2F)c(=O)c(C(=O)O)cn3C2CC2)CC1 | inactive | 
20 | CCCCCCC(=O)OCC | inactive | 

Row | SMILES | outcome | activation
21 | COc1ccc(NC(C)=O)cc1 | inactive | 
22 | COC(=O)CCCC(=O)O | inactive | 
23 | CN(C)C(=O)Nc1ccccc1 | inactive | 
24 | NC(=O)c1c(Cl)cccc1Cl | inactive | 
25 | OCC(CO)(CO)COCC(CO)(CO)CO | inactive | 
26 | OCCN1C[C@H](O)[C@@H](O)[C@H](O)[C@H]1CO | inactive | 
27 | Cn1cnc2c(=O)[nH]c(N)nc21 | inactive | 
28 | CC/C=C\C#N | inactive | 
29 | C=C(C)C1CC=C(C)C(O)C1 (stereo not given) | inactive | 
30 | Nc1ccc2cc(S(=O)(=O)O)ccc2c1 | inactive | 
31 | CCN(CC)S(=O)(=O)c1ccc(C(=O)O)cc1 | inactive | 
32 | OCC(O)[C@@H](O)[C@H](O)[C@H](O)CO[C@H]1O[C@H](CO)[C@@H](O)[C@H](O)[C@H]1O (stereo not given in full) | inactive | 
33 | C=C(C)C(=O)NCCC[N+](C)(C)C | inactive | 
34 | Nc1ncnc2c1ncn2Cc1c(F)cccc1Cl | inactive | 
35 | Oc1cc(O)c2c(c1)O[C@H](c1ccc(O)c(O)c1)[C@H](O)C2 | inactive | 
36 | COc1cccc(Br)c1 | inactive | 
37 | C[C@H](O)C(=O)Nc1c(I)c(C(=O)NC(CO)CO)c(I)c(C(=O)NC(CO)CO)c1I | inactive | 
38 | NC(=O)CCCCC1CCSS1 (stereo not given) | inactive | 
39 | O=C(O)CCNC(=O)c1ccc(N=Nc2ccc(O)c(C(=O)O)c2)cc1 | inactive | 
40 | CC1=CC(C)C(C=O)C(C)C1 (stereo not given) | inactive | 
